Measured values published in the supplement of paper PMC6555819.

Assays:
Assay in all cases: PBM binding z-score (relative to random genomic background probes); higher = stronger binding; sequences stand for … in GC…GCGATTGACAGCGTAGAATGAAGG
[1] = test system: PPARg:RXRa DBDmut IVT, anti-RXR (DBD mutation: RXRa K156A/R161A, NR concentration 270 nM, RXRa partner concentration 90 nM)
In short: (§1)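 Binding buffer was PBS pH 7.4 with 2% milk, 0.02% Triton X-100, 1 mM DTT, 0.2 mg/mL BSA and 0.4 mg/ml salmon testes DNA. In it, ligand-free nuclear receptor dimers were incubated 1 h on custom Agilent 4×180K protein-binding microarrays carrying double-stranded probes. Antibodies against each partner (one per run) detected binding, and z-scores were calculated against random background probes after regression normalization of scanned fluorescence.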

[2] = test system: PPARg:RXRa IVT, anti-PPARg (NR concentration 270 nM, RXRa partner concentration 90 nM)
In short: as §1

[3] = test system: PPARg homodimer (NR concentration 180 nM)
In short: as §1

[4] = test system: PXR:RXRa (NR concentration 270 nM, RXRa partner concentration 90 nM)
In short: as §1

[5] = test system: PXR homodimer (NR concentration 270 nM)
In short: as §1

[6] = test system: RARa:RXR (NR concentration 270 nM, RXRa partner concentration 90 nM)
In short: as §1

[7] = test system: RARa homodimer (NR concentration 270 nM)
In short: as §1

[8] = test system: RARb:RXRa (NR concentration 270 nM, RXRa partner concentration 90 nM)
In short: as §1

[9] = test system: RARb homodimer (NR concentration 270 nM)
In short: as §1

[10] = test system: RARg homodimer (NR concentration 270 nM)
In short: as §1

[11] = test system: RXRa DBDmut IVT, anti-RXR (DBD mutation: RXRa K156A/R161A, NR concentration 90 nM)
In short: as §1

[12] = test system: RXRa homodimer (NR concentration 180 nM)
In short: as §1

[13] = test system: THRa:RXRa (NR concentration 90 nM, RXRa partner concentration 90 nM)
In short: as §1

[14] = test system: THRa homodimer (NR concentration 90 nM)
In short: as §1

[15] = test system: VDR homodimer (NR concentration 270 nM)
In short: as §1

[16] = test system: RARg:RXRa (NR concentration 270 nM, RXRa partner concentration 90 nM)
In short: as §1

[17] = test system: VDR:RXRa (NR concentration 270 nM, RXRa partner concentration 90 nM)
In short: as §1

| Sequence | PBM binding z-score [1] | PBM binding z-score [2] | PBM binding z-score [3] | PBM binding z-score [4] | PBM binding z-score [5] | PBM binding z-score [6] | PBM binding z-score [7] | PBM binding z-score [8] | PBM binding z-score [9] | PBM binding z-score [10] | PBM binding z-score [11] | PBM binding z-score [12] | PBM binding z-score [13] | PBM binding z-score [14] | PBM binding z-score [15] | PBM binding z-score [16] | PBM binding z-score [17] |
| --- | --- | --- | --- | --- | --- | --- | --- | --- | --- | --- | --- | --- | --- | --- | --- | --- | --- |
| TCGAGTAGGTTACGTGGGCATTCAGGGATGAAGA | 3.11 | 2.65 | -0.0563 | -0.044 | -0.265 | 0.41 | -0.517 | 0.704 | 0.175 | 0.607 | 0.0477 | 0.631 | 0.726 | -0.426 | -0.34 |  |  |
| TCGAGTAGGTTACGGGGTCATTCAGGGATGAAGA | 5.23 | 6.24 | 2.46 |  | 2.57 |  | 0.377 | 3.87 | 3.99 | 4.05 | 2.36 | 7.78 |  | 2.5 | 5.89 | 5.96 |  |
| CCGAGTAGGTTACGTGGGGGCATTCAGTGCGAAT | 4.47 | 4.6 | 0.555 | 5.23 | 6.32 | 2.42 | 0.183 | 2.09 | 2.1 | 2.05 | 1.44 | 2.12 |  | 1.09 | 2.85 | 2.87 |  |
| CTATGTAGGTTAAGGGGGTCTTTCAGTTTGAAAG | 7.13 | 7.07 | 2.14 | 2.15 | 1.64 | 1.84 | 0.701 | 1.89 | 1.69 | 1.25 | 0.662 | 1.48 | 1.94 | 0.841 | 1.31 | 1.56 |  |
| CCGAGTAGGTTACGAGGGCGCATTCAGTGCGAAT | 4.97 | 4.85 | -0.00528 | 0.483 | -0.379 |  | -0.752 | 1.29 | 0.436 | 0.287 | -0.122 | 0.655 | 0.838 | -0.711 | 0.0173 | 0.647 | 0.78 |
| TCGAGTAGGTTACGGGGGCATTGAGGGATGAAGA | 5.26 | 6.02 | 2.89 |  | 1.71 |  | 0.325 | 2.69 | 2.27 | 2.72 | 1.71 | 2.66 | 2.97 | 1.39 | 3.13 | 3.47 |  |
| CTATGTAGGTTGAGGGGGTCATTCAGTTTGAAAG | 3.98 | 5.16 | 3.25 | 5.67 | 10.2 | 5.29 | 2.23 | 3.4 | 3.8 | 4.34 | 2.5 | 5.59 | 4.05 | 3.08 | 6.14 | 5.4 |  |
| TCGAGTAGGTTAGGGGGGCATTCAGGGATGAAGA | 4.38 | 5.24 | 2.84 | 3.99 | 3.93 | 3.47 | 2.35 | 3.15 | 2.58 | 2.54 | 2.58 | 2.32 | 3.86 | 2.28 | 3.28 |  | 3.91 |
| CCGAGTAGGTTACGAGGCGGCATTCAGTGCGAAT | 4.1 | 3.3 | 0.605 | -0.147 | -0.255 | 0.2 | -0.448 | 0.768 | 0.155 | 0.173 | 0.159 | 0.329 |  | -0.252 | -0.284 | 0.238 |  |
| CCGAGTAGGTTACGAGGGGGCATTCACTGCGAAT | 4.81 | 4.25 | 1.02 | 4.44 | 0.728 | 2.66 | 0.267 | 2.12 | 2.02 | 2.43 | 1.06 | 1.98 | 3.81 | 0.568 | 2.51 | 3.01 |  |
